Test results reported in PubChem BioAssay AID624305 (National Center for Advancing Translational Sciences (NCATS), 2012).
Results filed as inconclusive are left out. A call without a number means that no potency is given here. A number with no mark means an inactive call. Activity calls are given as the source filed them. Calls come from the whole dose curve; as a rule, active = well fitted activation curve with a large enough effect; inconclusive = small, poorly fitted or top-dose-only effect; inactive = no such curve, though single readings can be large or run the other way.

Experiment: qHTS assay for re-activators of p53 using a Luc reporter: Hit Validation; note: nearly all actives have a fitted effect of over 75% in size
Settings: p53-responsive luciferase reporter cells, luminescence, H1299 line expressing heat-sensitive Ala138Val p53; series mostly up to 46.1 µM
In short: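 Hit confirmation with a 1:5 dilution series, at 37 deg C for 24 hrs, in H1299 cells co-expressing temperature-sensitive p53-A138V and p53-responsive luciferase. Nocodazole served as control; luminescence read after 10 min with detection reagent.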
Potency is the fitted concentration of half-maximal effect.

SMILES | Potency | activation
CN(C)c1cccc(C(=O)NNC(=O)CN2C(=O)C3CC=CCC3C2=O)c1 (stereo not drawn) | 2.31 µM (active) | 
O=C(Nc1nc(-c2cccs2)cs1)c1ccc([N+](=O)[O-])o1 | 20.6 µM (active) | 
COc1ccccc1C(=O)O/N=C(\N)c1ccccc1Cl | inactive | 
CC(=O)OCC(=O)Nc1ccc(N=Nc2ccccc2)cc1 | 0.651 µM (active) | 
c1ccc2sc(-c3ccc4c(c3)OCO4)nc2c1 | 2.31 µM (active) | 
N#Cc1nc(COc2ccccc2)oc1N1CCOCC1 | inactive | 
O=C(/C=C/c1ccccc1)NC1CCSC1=O (stereo not drawn) |  | 23.4% [at 9.22 µM]
Cc1ccc(NC(CC(=O)c2ccccc2)c2ccc(F)cc2)cc1 (stereo not drawn) | inactive | 
Cc1ccc(NC(=O)/C=C/c2ccco2)nc1 | 2.59 µM (active) | 
COc1cc(C2=NOC(C(=O)NCc3ccc(F)cc3)C2)cc(OC)c1OC (stereo not drawn) | inactive | 
c1ccc(-c2csc(Nc3ncccn3)n2)cc1 | 2.31 µM (active) | 
CCCN(C(=O)c1cccc(S(=O)(=O)N2CCCc3ccccc32)c1)C1CCS(=O)(=O)C1 (stereo not drawn) | inactive | 
COCc1[nH]nc2c1C(c1cccc(OC)c1)C(C#N)=C(N)O2 (stereo not drawn) | inactive | 
CNC(=S)N/N=C/c1cc(Br)cc(Br)c1O | inactive | 
N/C(=N\OC(=O)c1ccccc1Cl)c1ccc(Cl)cc1 | 9.2 µM (active) | 
CCc1nnc(NC(=O)/C=C/c2ccco2)s1 | 20.6 µM (active) | 
CN(Cc1ccccc1)C(=O)CNC(=O)Cn1cnc2ccccc2c1=O | inactive | 
COc1ccc(CCNC2CCC(c3ccccc3)CC2)cc1 (stereo not drawn) | inactive | 
Cc1cccc(N/C=C/C(=O)c2cccs2)c1C | 0.0651 µM (active) | 

SMILES | Potency | activation
COc1cc(/C=N/Nc2nc3ccccc3s2)ccc1OC(=O)c1ccccc1F | 1.46 µM (active) | 
Cc1ccc2nc(NC(=O)c3ccc(Cl)s3)sc2c1 | 0.731 µM (active) | 
Cc1cccc(Nc2cc(=O)[nH]c(=O)[nH]2)c1C | inactive | 
C=CCNC(=S)N/N=C(\C)c1ccccn1 | 6.51 µM (active) | 
CN(/N=C/c1ccc2c(c1)OCO2)c1ccccc1 | 14.6 µM (active) | 
Cc1cc(Oc2ccccc2)nc(-c2ccccc2O)n1 | inactive | 
O=C(O)C1C2C=CC(C2)C1C(=O)Nc1ccccc1Br (stereo not drawn) | inactive | 
C/C(=C\COc1ccc2ccc(=O)oc2c1)CC[C@@H](O)C(C)(C)O | inactive | 
COc1ccc(-n2nc([N+](=O)[O-])c(=NCc3ccco3)n2O)cc1 | inactive | 
Nc1nc2ccc(N3CCOCC3)cc2s1 | inactive | 
CC(=O)N(C)c1ccc(NC(=O)CCN2C(=O)c3ccccc3C2=O)cc1 | inactive | 
CCOC(=O)N1CCN(S(=O)(=O)c2ccc(C(=O)NNc3nc4c(C)cc(C)cc4s3)cc2)CC1 | inactive | 
CCOc1ccc(OCCSc2nc3ccccc3n2CC(=O)O)cc1 | inactive | 
NNc1nc(NCc2ccccc2)nc(N2CCOCC2)n1 | inactive | 
Cc1noc(C)c1C(=O)OCC(=O)N1CCc2ccccc21 | inactive | 
O=C(CN1C(=O)NC2(CCCc3ccccc32)C1=O)c1ccc(F)cc1 (stereo not drawn) | inactive | 
COc1ccccc1-c1cc(C(=O)Nc2cc(C)on2)no1 | 16.4 µM (active) | 
CC(=O)Nc1ccc(SCC(=O)c2cc(C)n(-c3ccccc3)c2C)cc1 | 5.8 µM (active) | 
Cc1cs/c(=N/C(=S)Nc2ccccc2)n1C | 1.84 µM (active) | 
